The values that follow come from PubChem BioAssay (NCATS).

A number with no mark means an inactive call. How the calls were made is not given here.
Potency means the concentration at half of the fitted maximal effect.

This experiment deals with HIV-1 nucleocapsid protein NCp7 (binding to TG oligonucleotide). Description: HIV Nucleocapsid (AID 346).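 Further: potency is for inhibitors that block NC binding and lower polarization.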 Particulars: HIV-1 NC / fluorescein-TGTGTGTG probe, fluorescence polarization. A digest of the protocol: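 Fluorescence polarization binding of 100 nM HIV-1 NC to 10 nM fluorescein-labelled TG4xF oligonucleotide. Buffer was Hepes pH 7.5 with 250mM NaCl, 1uM ZnCl2, TCEP and 2-mercaptoethanol. Compounds were incubated 1 hr at room temperature before the read.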
(In general: Polarisation of emitted light reports the rotation of a fluorescent probe.)
In the case of `O=C(c1csnn1)N1CCC2(CCCN(c3ccncc3)C2)CC1`, the Potency is > 20 µM.
In the case of `CN(C)Cc1ccccc1-c1nccc(Nc2ccc(F)cc2)n1`, the Potency is > 20 µM.
As for `CN(C)Cc1ccccc1-c1cncnc1NCc1cccs1`, the figure is > 20 µM.
As for `COCC(=O)N1CCC[C@@]2(CCN(c3ccncc3)C2)C1`, the figure is > 20 µM.
The value for `c1ccc(CNc2ncnc3ccc(-c4ccoc4)cc23)cc1` was > 20 µM; that for `c1ccc2c(NCCN3CCOCC3)nc(-c3ccoc3)nc2c1` was > 20 µM; that for `CC(=O)N1CCC2(CCN(Cc3ccccc3)CC2)CC1` was > 20 µM.
In the case of `CN(Cc1ccco1)c1ncncc1-c1ccoc1`, the Potency is > 20 µM.
As for `O=C(c1cnccn1)N1CCC2(CC1)CCN(c1ccccc1)CC2`, the figure is > 20 µM; as for `COCCn1c(=O)c(CCc2ccccc2)nc2cnc(N(C)C)nc21`, > 20 µM; as for `Cc1ccccc1-c1nccc(-n2ccnc2)n1`, > 20 µM.
As for `COC(=O)N1CCC[C@@]2(CCN(C(=O)NC(C)C)C2)C1`, the figure is > 20 µM; as for `COc1ncc2nc(C)c(=O)n(CCC#N)c2n1`, > 20 µM.
Regarding `Cc1ccccc1-c1nccc(NCCN2CCOCC2)n1`, the Potency is > 20 µM.
As for `O=S(=O)(c1ccccc1)N1CCC[C@@]2(CCN(c3ncccn3)C2)C1`, the figure is > 20 µM; as for `Cc1noc(C)c1C(=O)N1CCC2(CCCN(Cc3ccccc3)C2)CC1`, > 20 µM; as for `O=c1c(-c2ccccc2)nc2cnc(Oc3ccccc3)nc2n1C1CC1`, > 20 µM.
As for `CN(C)c1ccc(-c2cncnc2Nc2ccc(F)cc2)cc1`, the figure is > 20 µM; as for `O=C(c1cc(C(F)(F)F)cc(C(F)(F)F)c1)N1CCC[C@@]2(CCN(c3ccccn3)C2)C1`, > 20 µM; as for `O=C(Nc1ccccc1)N1CCC2(CC1)CCN(C(=O)c1ccco1)CC2`, > 20 µM.
Take `COc1cccc(-c2cncnc2NC2CCNCC2)c1`: the Potency was > 20 µM.
The value for `COc1ccc(NC(=O)N2CCC3(CC2)CCN(C(=O)c2ccncc2)CC3)cc1` was > 20 µM; that for `COCCn1c(=O)c(-c2cn(C)c3ccccc23)nc2cnc(N3CCNCC3)nc21` was > 20 µM; that for `COc1ccc(C(=O)N2CCC3(CCN(Cc4ccncc4)CC3)CC2)cc1` was > 20 µM.
